The test system of this assay is MIWI (PIWIL1) piRISC loaded with L1MC piRNA (30 nt). As to the kind of experiment: pre-steady-state target cleavage rate (min^-1); MIWI and MILI are mouse PIWI proteins and EfPiwi is from a freshwater sponge; tags in brackets are library labels; higher = faster piRNA-guided slicing of the target. The settings on record: guide: L1MC piRNA 5'p-UAACUAAAUACUAUGCAAGCUGUAGGUCCU
The method, boiled down: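 The pre-steady-state cleavage rate was obtained by Cleave-'n-Seq with a burst-and-steady-state fit. A transcribed, DNA-blocked target RNA library (0.1 nM) was mixed with 1 nM active affinity-purified piRISC carrying one synthetic guide, with or without 500 nM GTSF1 partner protein, in HEPES–potassium acetate buffer at 33 °C for 0–8 or 0–960 min. Uncleaved targets were sequenced and normalised to depth and to weakly complementary targets, with three trials pooled and k3 capped at 0.0001 min^-1.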

Where [1] appears, read: auxiliary factor: 500 nM mouse GTSF1.
Where [2] appears, read: auxiliary factor: none (no GTSF1).

± gives the standard deviation. In all, about 8,200 sequences were measured (“pre-steady-state target cleavage rate”: median about 0.024, highest 2% from about 1.3 on). Many of the other results were omitted from the sample, so the highest values are more common in it than they were.

With UCCUGCUACACGAUGCAUAGUAUUUAGUAA, the “pre-steady-state target cleavage rate” value under setting [1] was 0.396 ± 0.032.

Take UGCACCUACAGGUUGCAUAGUAUUUAGUUA: the “pre-steady-state target cleavage rate” value reads like this: under setting [1], 0.859 ± 0.15; under setting [2], 0.0244 ± 0.0052.

UCCUGGUUACAGCUUGCAUAGUAUUUAGUUA: the “pre-steady-state target cleavage rate” value reads like this: under setting [1], 1.01 ± 0.048; under setting [2], 0.0561 ± 0.011.

Regarding UCCACCAACAGCUUGCAUAGUAUUUAGUAA, the “pre-steady-state target cleavage rate” value was 0.644 ± 0.039 under setting [1] and 0.0342 ± 0.0071 under setting [2].

As for “UCCUGGAUCAGCUUGCAUAGUAUUUAGUUA [g2:g22:cont:t1A]”, the “pre-steady-state target cleavage rate” value runs as follows: under setting [1], 1.36 ± 0.054; under setting [2], 0.0516 ± 0.0097.

With UGCACCUACAGCAUGCAUAGUAUUUAGUUA, the “pre-steady-state target cleavage rate” value reads like this: under setting [1], 0.998 ± 0.092; under setting [2], 0.0271 ± 0.0047.

As for AGGACCUACAGCUGUGCAUAGUAUUUAGUUA, the “pre-steady-state target cleavage rate” value is, setting by setting: under setting [1], 1.29 ± 0.063; under setting [2], 0.0583 ± 0.012.

As to UCCUGGAUGUGCUUGGAUAGUAUAUAGUUA, the “pre-steady-state target cleavage rate” value stood at 0.0799 ± 0.017 under setting [1] and 0.0106 ± 0.0049 under setting [2].

On to UGGACCUACAGCAAGCAUAGUAUUUACAAA, for which, under setting [1], the “pre-steady-state target cleavage rate” value was 0.273 ± 0.051.

For UCCUCACUACAGCUUGCAUAGUAUUUAGUUA, the “pre-steady-state target cleavage rate” value was determined as 0.676 ± 0.03 under setting [1] and 0.0551 ± 0.0082 under setting [2].

As to UCGACCAACAGCUUGCAUAGUAUUUAGUUA, the “pre-steady-state target cleavage rate” value worked out at 1.62 ± 0.054 under setting [1] and 0.0825 ± 0.014 under setting [2].

Turning to UCCUGCUUCAGCUUGGAUAGUAUUUAGUUA, the “pre-steady-state target cleavage rate” value runs as follows: under setting [1], 1.18 ± 0.078; under setting [2], 0.049 ± 0.0081.

Take UCCUCCUAACAGCUUGCAUAGUAUUUAGUUA: the “pre-steady-state target cleavage rate” value reads like this: under setting [1], 0.591 ± 0.025; under setting [2], 0.0508 ± 0.0092.

Take AGGUCCUACAGCUUGCAUAGUAUUUAGUAA: the “pre-steady-state target cleavage rate” value is, setting by setting: under setting [1], 0.77 ± 0.055; under setting [2], 0.0647 ± 0.012.

Turning to UCCACCUACUGCUUGCAUAGUAUUUAGUUA, the “pre-steady-state target cleavage rate” value by setting is: under setting [1], 0.697 ± 0.027; under setting [2], 0.0467 ± 0.0067.

Take UCCUGGAAGAGCUUGCAUAGUAUUUUGUUA: the “pre-steady-state target cleavage rate” value runs as follows: under setting [1], 0.704 ± 0.076; under setting [2], 0.0231 ± 0.0062.

Regarding UGGUCCUACAGCUUGGAUAGUAUUUAGUUA, the “pre-steady-state target cleavage rate” value reads like this: under setting [1], 1.22 ± 0.038; under setting [2], 0.0568 ± 0.0069.

Take UCCACCUACACCUUGCAUAGUAUAUAGUUA: the “pre-steady-state target cleavage rate” value under setting [1] is 0.543 ± 0.068 and the “pre-steady-state target cleavage rate” value under setting [2] turned out to be 0.025 ± 0.0054.

Regarding UCGACGAACAGCUUGCAUAGUAUUUAGUUA, the “pre-steady-state target cleavage rate” value under setting [1] is 1.38 ± 0.049 and the “pre-steady-state target cleavage rate” value under setting [2] turned out to be 0.0836 ± 0.015.

Regarding UGGACCUACAGCAUGCAUAGUAUUUAGUUA, the “pre-steady-state target cleavage rate” value was 1.38 ± 0.078 under setting [1] and 0.0549 ± 0.011 under setting [2].

Regarding UCGACGAUCAGCUUGCAUAGUAUUUAGUAA, the “pre-steady-state target cleavage rate” value came to 1.05 ± 0.063 under setting [1] and 0.048 ± 0.011 under setting [2].

As for UCCUGGUACACGUUGCAUAGUAUUUUCAAA, the “pre-steady-state target cleavage rate” value under setting [1] was 0.0245 ± 0.013.

Regarding UGGACCUACAGCUUUCAUAGUAUUUAGUUA, the “pre-steady-state target cleavage rate” value was determined as 0.593 ± 0.032 under setting [1] and 0.0286 ± 0.0052 under setting [2].

Take UCGACCAACAGCUUGCAUUGUAUUUAGUUA: the “pre-steady-state target cleavage rate” value under setting [1] came out at 0.973 ± 0.028 and the “pre-steady-state target cleavage rate” value under setting [2] stood at 0.0383 ± 0.008.

For the sequence UGGACCUACAGCUUGGAUAGUAUUUAGAUA, the “pre-steady-state target cleavage rate” value stood at 0.427 ± 0.05 under setting [1] and 0.0235 ± 0.0046 under setting [2].

With UCGAGCUACACCUUGCAUAGUAUUUAGUUA, the “pre-steady-state target cleavage rate” value is, setting by setting: under setting [1], 1.01 ± 0.046; under setting [2], 0.0524 ± 0.0089.

In the case of AGGUCCUACAGCUUGGAUAGUAUUUAGUUA, the “pre-steady-state target cleavage rate” value stood at 1.39 ± 0.072 under setting [1] and 0.079 ± 0.014 under setting [2].

As to UGGACCUACAGCUAUGCAUAGUAUUUAGUUA, the “pre-steady-state target cleavage rate” value runs as follows: under setting [1], 1.24 ± 0.11; under setting [2], 0.0371 ± 0.0083.

With UGGAGCAACAGCUUGCAUAGUAUUUAGUUA, the “pre-steady-state target cleavage rate” value runs as follows: under setting [1], 1.39 ± 0.044; under setting [2], 0.0851 ± 0.016.

With AGACCUACAGCUUGCAUAGUAUUUAGUUA, the “pre-steady-state target cleavage rate” value by setting is: under setting [1], 1.46 ± 0.052; under setting [2], 0.0902 ± 0.017.

As to AGCACCUUCAGCUUGCAUAGUAUUUAGUUA, the “pre-steady-state target cleavage rate” value under setting [1] turned out to be 0.711 ± 0.089 and the “pre-steady-state target cleavage rate” value under setting [2] was 0.0548 ± 0.014.

For CGGACCUACAGCUUGCAUAGUAUUUAGUUA, the “pre-steady-state target cleavage rate” value by setting is: under setting [1], 0.743 ± 0.028; under setting [2], 0.06 ± 0.0088.

As for UCGACGUACAGCUUGCAUAGUAUUUAGUAA, the “pre-steady-state target cleavage rate” value came to 1.01 ± 0.062 under setting [1] and 0.0599 ± 0.011 under setting [2].

UCCUGGAUCAGCUUGCAUAGAAUUUAGUUA: the “pre-steady-state target cleavage rate” value reads like this: under setting [1], 0.258 ± 0.028; under setting [2], 0.0291 ± 0.0088.

Turning to UCCUGCUACAGCUUGGAUAGUAUUUAGUUA, the “pre-steady-state target cleavage rate” value is, setting by setting: under setting [1], 1.29 ± 0.12; under setting [2], 0.0507 ± 0.0096.

Regarding UCCACCUACAGCUUGCUUAGUAUUUAGUUA, the “pre-steady-state target cleavage rate” value was 1.16 ± 0.05 under setting [1] and 0.0305 ± 0.0053 under setting [2].

On to UCGUCCUACAGCAUGCAUAGUAUUUAGUUA, for which the “pre-steady-state target cleavage rate” value by setting is: under setting [1], 1.26 ± 0.047; under setting [2], 0.0282 ± 0.0049.

Consider UCCUCCUUCAGCAUGCAUAGUAUUUAGUUA, for which the “pre-steady-state target cleavage rate” value under setting [1] came to 1.01 ± 0.043 and the “pre-steady-state target cleavage rate” value under setting [2] was 0.0155 ± 0.0034.

In the case of UCCACCUACCGCUUGCAUAGUAUUUAGUUA, the “pre-steady-state target cleavage rate” value is, setting by setting: under setting [1], 1.11 ± 0.05; under setting [2], 0.0544 ± 0.0086.

On to UCCACCUACAGCUUGCAUAGUUUUUACUUA, for which the “pre-steady-state target cleavage rate” value reads like this: under setting [1], 0.173 ± 0.03; under setting [2], 0.0106 ± 0.0026.

As for UCCUCCUCAGCUUGCAUAGUAUUUAGUUA, the “pre-steady-state target cleavage rate” value was found to be 1.05 ± 0.027 under setting [1] and 0.0482 ± 0.009 under setting [2].

On to UCCACCUACAGCUUGCAUAGUAUUUUCUAA, for which the “pre-steady-state target cleavage rate” value under setting [1] stood at 0.361 ± 0.048.

Turning to AGGACCUACAGCUUGCAUAGUAUUUUAGUUA, the “pre-steady-state target cleavage rate” value runs as follows: under setting [1], 1.08 ± 0.058; under setting [2], 0.056 ± 0.014.

On to UCCUGGAUCAGCUUGCAUAGUAUUUAGUUUA, for which the “pre-steady-state target cleavage rate” value turned out to be 1.64 ± 0.071 under setting [1] and 0.0415 ± 0.011 under setting [2].

Regarding UCCUCCUACUGCUUGCUUAGUAUUUAGUUA, the “pre-steady-state target cleavage rate” value under setting [1] was determined as 1.06 ± 0.04 and the “pre-steady-state target cleavage rate” value under setting [2] worked out at 0.03 ± 0.0053.

As for UCCUGCUACAGCUUGCAUUCUAUUUACAAA, under setting [1], the “pre-steady-state target cleavage rate” value turned out to be 0.0158 ± 0.0068.

With AGCGACCUACAGCUUGCAUAGUAUUUAGUUA, the “pre-steady-state target cleavage rate” value under setting [1] amounted to 1.37 ± 0.049 and the “pre-steady-state target cleavage rate” value under setting [2] was determined as 0.112 ± 0.019.

On to UCCUGGAACAGCUUGCAUGUAUUUAGUUA, for which the “pre-steady-state target cleavage rate” value turned out to be 0.103 ± 0.015 under setting [1] and 0.00591 ± 0.0032 under setting [2].

As to AGGACCUACAGCUUGCAUAGUAUUUAAUUA, the “pre-steady-state target cleavage rate” value under setting [1] came to 0.357 ± 0.033 and the “pre-steady-state target cleavage rate” value under setting [2] came to 0.0325 ± 0.0055.

Regarding UGGACGUAGAGCUUGCAUAGUAUUUAGUUA, the “pre-steady-state target cleavage rate” value under setting [1] is 1.29 ± 0.083 and the “pre-steady-state target cleavage rate” value under setting [2] stood at 0.043 ± 0.0093.

As to UCCUGGAUGUGCUUUGCAUAGUAUUUAGUUA, the “pre-steady-state target cleavage rate” value runs as follows: under setting [1], 0.251 ± 0.022; under setting [2], 0.0142 ± 0.0043.

As for UCCACCUAGUCCUUGCAUAGUAUUUAGUAA, the “pre-steady-state target cleavage rate” value under setting [1] amounted to 0.142 ± 0.021 and the “pre-steady-state target cleavage rate” value under setting [2] amounted to 0.00921 ± 0.0015.

Take AGGAGCUACAGCUUGCAUAGUAUUUAGUUA: the “pre-steady-state target cleavage rate” value reads like this: under setting [1], 1.42 ± 0.055; under setting [2], 0.0984 ± 0.016.

In the case of UGGACCUACCGCUUGCAUAGUAUUUAGUUA, the “pre-steady-state target cleavage rate” value by setting is: under setting [1], 1.57 ± 0.11; under setting [2], 0.0558 ± 0.0098.

Consider UCCUCCCUACAGCUUGCAUAGUAUUUAGUUA, for which the “pre-steady-state target cleavage rate” value under setting [1] is 1.09 ± 0.038 and the “pre-steady-state target cleavage rate” value under setting [2] stood at 0.075 ± 0.016.

UCGAGCCUACAGCUUGCAUAGUAUUUAGUUA: the “pre-steady-state target cleavage rate” value by setting is: under setting [1], 1.46 ± 0.074; under setting [2], 0.0844 ± 0.016.

Turning to UCCUGGUACAGCUUGCAUAGUAUUUAGAUUA, the “pre-steady-state target cleavage rate” value was determined as 0.179 ± 0.046 under setting [1] and 0.0165 ± 0.0061 under setting [2].

Take UCGACCUACAGCUUGCAAAGUAUUUACAAA: the “pre-steady-state target cleavage rate” value reads like this: under setting [1], 0.33 ± 0.035; under setting [2], 0.00465 ± 0.002.

For the sequence UCCACCUACAGCCUGCAUAGUAUUUAGUUA, the “pre-steady-state target cleavage rate” value is 1.15 ± 0.033 under setting [1] and 0.0634 ± 0.01 under setting [2].

These data come from the supplement of paper PMC10338343.
